# Assay outcomes deposited in PubChem by The Scripps Research Institute Molecular Screening Center.
# FBW7 act: human FBW7 E3 ligase activation, primary screen; Q969H0; AlphaScreen FBW7–phospho-cyclin E peptide binding, activator screen; normalized activity (activation), % at 26.1 µM; 0.13% of 650,000 active; AID 1259310; in the data active = normalized activity above about 1.9%;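 note: purified mutant Fbw7 with reduced substrate affinity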
# Target sequence (Q969H0 whole entry, looked up): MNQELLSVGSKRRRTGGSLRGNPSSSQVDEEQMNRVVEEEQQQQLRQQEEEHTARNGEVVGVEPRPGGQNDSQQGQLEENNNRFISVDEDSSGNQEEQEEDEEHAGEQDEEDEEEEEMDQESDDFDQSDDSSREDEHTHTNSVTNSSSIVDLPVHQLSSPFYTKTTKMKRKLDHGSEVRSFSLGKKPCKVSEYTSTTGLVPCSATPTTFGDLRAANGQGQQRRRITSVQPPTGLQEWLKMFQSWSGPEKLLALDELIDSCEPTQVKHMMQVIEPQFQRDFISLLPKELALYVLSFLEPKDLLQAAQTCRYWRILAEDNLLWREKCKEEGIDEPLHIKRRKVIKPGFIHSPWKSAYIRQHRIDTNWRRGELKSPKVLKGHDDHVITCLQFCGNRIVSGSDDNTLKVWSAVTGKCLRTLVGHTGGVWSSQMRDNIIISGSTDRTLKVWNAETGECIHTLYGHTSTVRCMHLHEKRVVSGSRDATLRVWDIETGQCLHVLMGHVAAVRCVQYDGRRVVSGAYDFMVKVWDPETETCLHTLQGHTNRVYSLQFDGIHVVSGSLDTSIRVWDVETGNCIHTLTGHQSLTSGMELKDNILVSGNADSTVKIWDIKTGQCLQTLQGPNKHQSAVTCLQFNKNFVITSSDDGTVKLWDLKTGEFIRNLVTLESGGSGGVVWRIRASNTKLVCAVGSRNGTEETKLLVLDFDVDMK
# MITF inh: blocks human microphthalmia-associated transcription factor | AID 1259374 | O75030 | inhibition, % at 2.6 µM | 0.91% of 650,000 active | AlphaScreen MITF homodimerization, bead proximity signal; in the data active = inhibition above about 50%;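 note: 0% = vehicle wells with protein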
# GPR151 ag: activators of human GPR151. Q8TDV0. PathHunter beta-arrestin GPR151 cells, luminescence. activation, % at 11.2 µM. 1% of 650,000 active. AID 1508602; in the data active = activation above about 4.9%;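 note: 0% = median of compound wells and 100% = cells with positive control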
# TEAD-YAP block: TEAD-YAP interaction inhibition | inhibition, % at 9.12 µM | 1.4% of 640,000 active | HEK-TIYL cells, TEAD-Gal4/YAP UAS-luciferase luminescence; in the data active = inhibition above about 32%;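 note: 0% = median of test compound wells and 100% = reference inhibitor wells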
# Starred values were filed as active, the others as inactive. Compounds with a hit are over-represented: about 3.4% of the library has one in this group of screens.
SMILES,FBW7 act,MITF inh,GPR151 ag,TEAD-YAP block
Cc1ccc(CN2CCCC(CNC(=O)c3ccc(F)cc3)C2)o1 (stereo not drawn),0,5,2,12
CC(C)c1ccc(C2C3=C(CC(C)(C)CC3=O)Nc3c2c(=O)n(C)c(=O)n3C)cc1 (stereo not drawn),0,5,2,1
CCN(CC)C(=O)C1CCCN(c2nc(Nc3cc(OC)c(OC)c(OC)c3)c3ncn(C(C)C)c3n2)C1 (stereo not drawn),0,13,0,34*
Cc1ccc(S(=O)(=O)Nc2cccc(C(F)(F)F)c2)cc1N,0,-9,2,6
CNC(=O)c1ccccc1Nc1cc(Nc2ncccn2)ncc1C(F)(F)F,0,21,-1,24
Nc1ccnc(NCc2ccccc2)c1,0,-6,0,32*
COc1cc(OC)cc(C(=O)N2CCN(C(=O)c3cccc(Cl)c3)CC2)c1,1,11,0,1
CC(=O)c1cccc(-c2nc(NCCN(C(C)C)C(C)C)c3ncn(-c4ccsc4)c3n2)c1,0,3,-1,49*
Cc1nc(NCc2ccco2)c2c3c(sc2n1)CCCC3,0,4,0,-6
CC1CCc2sc(NC(=O)c3cc(Cl)ccc3[N+](=O)[O-])c(C#N)c2C1 (stereo not drawn),0,9,-1,51*
Cc1ccc(S(=O)(=O)NCc2ccncc2)cc1C,0,4,2,41*
NC(=O)c1ccccc1Nc1cc(NC(=O)Cc2ccc3c(c2)OCO3)ncc1C(F)(F)F,1,18,-1,100*
COc1ccc(-c2nc(C)c(CCNC(=O)c3cccc(OC)c3)s2)cc1,0,1,1,-14
COc1ccc(CCNc2cc(-c3ccc(OC)nc3)nc(N)n2)cc1,0,0,-1,51*
CCOc1ccccc1NC(=O)c1c(N)sc2c1CCCC2,0,-22,0,15
COc1ccccc1-c1nnc(Nc2nc3c(OC)cccc3s2)o1,0,2,1,53*
COc1ccc(NC(=O)/C=C/c2ccco2)cc1S(=O)(=O)Nc1ccccc1Cl,0,-10,0,3
Cc1cccc(NC(=O)CN(c2ccc(C(C)C)cc2)S(=O)(=O)c2c(C)n[nH]c2C)c1,0,-1,0,10
OCc1ccc(-c2cnc3ccc(NCc4cccs4)nn23)cc1,0,-8,-1,35*
O=C(C1CCN(Cc2ccccc2O)CC1)N1CCc2ccccc2C1,0,38,0,15
O=[N+]([O-])c1cccc(CN2CCN(Cc3cc(Br)ccc3O)CC2)c1,0,65*,0,9
Cc1ccc(S(=O)(=O)N2C(=O)CCC2c2nc(-c3ccccn3)no2)cc1 (stereo not drawn),0,5,0,39*
Cn1c(SCC(=O)N2CCCCC2)nnc1-c1cccnc1,0,10,0,3
O=C(NCc1ncc(C(F)(F)F)cc1Cl)c1cn2ccsc2n1,2.0*,25,-1,2
CC(=O)O/N=C(\N)c1nonc1N1CCOCC1,1.9*,20,-2,-7
SMILES,FBW7 act,MITF inh,GPR151 ag,TEAD-YAP block
Cc1ccc(CN(Cc2ccco2)C(=S)NCC(=O)NCc2ccc3c(c2)OCO3)cc1,0,6,1,7
COc1ccc(O)c(/C=N/NC(=S)Nc2cccc(C(=O)O)c2)c1,-1,104*,-2,6
COc1ccccc1CN(Cc1cc2cccc(C)c2n2nnnc12)C(=O)c1ccncc1,0,-1,0,34*
Cc1ccsc1C(=O)OCC(=O)c1cc(C)n(C)c1C,0,3,-6,66*
O=C(N/N=C/c1ccccc1O)c1n[nH]c2c1CCC2,-1,18,-1,33*
COC(=O)c1ccc(NC(=O)CSc2nnc(CNc3ccc(Cl)cc3)n2-c2ccccc2)cc1,1,25,1,-13
COc1cccc(N(CC(=O)NC(C)(C)C)C(=O)Cn2nnc(-c3ccc(F)cc3)n2)c1,0,2,0,15
COC(=O)c1ccccc1NC(=O)c1cc(C)ccc1C,0,-5,-2,6
O=C(O)CCC(=O)Nc1nc(-c2ccc3c(c2)Cc2ccccc2-3)cs1,0,11,0,-47
Cc1ccc(CCC(=O)Nc2ccc(Cl)cn2)o1,0,4,-1,41*
O=C(CSc1nc(NCCc2ccccc2)c2ccccc2n1)c1ccc(F)cc1,0,4,2,-18
COC(=O)C1=CN(CC2CCCO2)C=C(C(=O)OC)C1c1cccc(Cl)c1 (stereo not drawn),0,-17,1,-7
Cc1ccc(S(=O)(=O)N2c3ccccc3CC2C)cc1 (stereo not drawn),0,-10,-1,4
